A selection: hits, their analogues and other compounds. The true share with any hit is near 1.5%.
BCLXL inh = inhibitors of human Bcl-xL; Q07817; GST-Bcl-xL / FITC-Bim BH3 peptide fluorescence polarization; inhibition, % at 10.9 µM; 320,000 compounds, 0.7% hits; AID 2129;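 active means inhibition above the mean of all tested compounds plus 3 SD, cutoff set per campaign, cut at about 30% in these data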;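 further: 0% = DMSO wells and 100% = unlabeled Bim-BH3 peptide competitor; inhibitors lower millipolarization by displacing the labeled peptide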
EBV gp42 inh = blocks Epstein-Barr virus glycoprotein 42 binding. Q1HVG2. Fluorescence polarization binding assay, mP read-out. inhibition, % (tested at 21.74 µM). 220,000 compounds, 0.42% hits. AID 1085; in the data active means inhibition above about 50%
GLD-1 RNA inh = GLD-1-TGE RNA interaction inhibition (C. elegans) | Q17339 | purified GLD-1 + fluorescein TGE RNA, fluorescence polarization | inhibition, % at 5.96 µM | 320,000 compounds, 0.44% hits;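 active means percent inhibition above a per-plate cutoff, the plate mean of test compounds plus 3 SD, cut at about 30% in these data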;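 further: 0% = DMSO wells with GLD-1 and probe and 100% = wells lacking GLD-1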
MCL1 BIM primary = MCL1-BIM-BH3 interaction inhibition (human). Q07820. GST-MCL1 / FITC-Bim-BH3 fluorescence polarization. inhibition, % at 10.9 µM. 320,000 compounds, 0.68% hits. AID 2057;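 active means inhibition above the mean inhibition of all tested compounds plus 3 SD, set per campaign, cut at about 40% in these data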;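 further: 0% = DMSO wells and 100% = unlabeled Bim-BH3 peptide control; higher means more loss of mP so more displacement of Bim peptide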
E coli Lon inh = inhibitors of E. coli Lon protease; purified E. coli Lon protease, fluorescence polarization; 360,000 compounds, 0.42% hits; AID 602123; P0A9M0; inhibition, % at 7.94 µM; in the data active means inhibition above about 13%, passing the limit was not always enough;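 further: 0% = enzyme with probe and DMSO and 100% = no enzyme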
MEX-5 binding = C. elegans MEX-5 TCR-2 RNA binding activity. Q9XUB2. MEX-5/FITC-TCR2 RNA binding, fluorescence polarization; active compounds read low. activity score (negative = inhibition of binding), % at 10 µM. 300,000 compounds, 0.38% hits. AID 1832;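 active means inhibition past about -25% in most replicates, and total fluorescence under double the plate's negative control median, limit read from the data; inconclusive means replicates evenly split on the limit, or fluorescence at least double controls; inactive means too little inhibition in most replicates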;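 further: 0% = DMSO and -100% = 5 µM competing unlabeled TCR2 RNA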
Target sequence (Q9XUB2 whole entry, looked up): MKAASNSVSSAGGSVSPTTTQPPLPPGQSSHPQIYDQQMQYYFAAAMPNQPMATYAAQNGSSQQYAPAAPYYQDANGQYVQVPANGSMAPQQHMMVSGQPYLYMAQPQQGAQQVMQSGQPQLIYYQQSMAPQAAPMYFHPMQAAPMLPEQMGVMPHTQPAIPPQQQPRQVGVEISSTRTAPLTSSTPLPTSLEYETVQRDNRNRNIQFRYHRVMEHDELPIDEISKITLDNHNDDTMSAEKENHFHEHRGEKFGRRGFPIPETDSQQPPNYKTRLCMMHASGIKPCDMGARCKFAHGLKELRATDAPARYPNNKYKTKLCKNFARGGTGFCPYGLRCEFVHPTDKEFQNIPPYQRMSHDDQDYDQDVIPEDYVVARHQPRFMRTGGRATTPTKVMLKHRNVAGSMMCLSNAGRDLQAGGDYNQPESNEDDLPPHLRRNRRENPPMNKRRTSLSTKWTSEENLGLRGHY
An asterisk follows results filed as active; ? = inconclusive; . = no result given.

SMILES	BCLXL inh	EBV gp42 inh	GLD-1 RNA inh	MCL1 BIM primary	E coli Lon inh	MEX-5 binding
O=S(=O)(c1ccc(NC(=S)N/N=C/c2c3ccccc3cc3ccccc23)cc1)N1CCOCC1	5	63*	-6	-57	-28	-2
COc1ccc(C2=CC3=CC(=O)C(C)(O)C(=O)C3=CO2)cc1 (stereo not given)	16	.	11	27	.	-38*
CC(=O)C1=C(c2ccccc2)OC(N)=C(C#N)C1c1ccccc1C (stereo not given)	2	-7	4	-3	10	0
CCOn1c(=O)c(-c2ccc(Cl)cc2)[n+]([O-])c2ccccc21	3	-9	6	8	-1	1
CC(C)CCn1c(N2CCCC2)nc2c1c(=O)n(C)c(=O)n2C	1	.	3	2	-13	2
CCCOC(=O)COC(=O)c1ccccc1NC(=O)c1ccccc1	3	2	-3	4	5	2
COc1cc(C(=O)Nc2nc3ccccc3[nH]2)ccc1OC(F)F	73*	-8	1	-6	5	2
CCCOc1ccc(S(=O)(=O)N2CCCC2)cc1[N+](=O)[O-]	-2	-11	0	-5	-12	1
COc1cc(N2CCCC2)c(OC)cc1/C=C(/C#N)c1ccc(F)cc1	-50	139*	-42	-59	-40	-2
O=C(O)c1cc(-c2ccc(/C=N/Nc3ccc([N+](=O)[O-])cn3)o2)ccc1Cl	.	-12	.	.	-8	-72*
O=S(=O)(c1cccs1)N1CN(Cc2ccc(Cl)cc2)c2nc3ccccc3nc21	5	-5	-1	1	-2	.
O=C(Nc1cc(F)ccc1F)C1CCCO1 (stereo not given)	4	2	3	-2	6	-2
COc1cc(/C=C2/NC(=O)N(Cc3ccccc3F)C2=O)cc(OC)c1O	10	35	66*	14	-10	-10
O=c1c2ccccc2nc2n1CCCCC2	5	-26	-4	3	-2	0
N#Cc1c(-c2ccco2)cc(-c2ccccc2)[nH]c1=O	34*	-9	21	33	-8	-7
COc1ccc(S(=O)(=O)Cc2ccc(C(=O)NC3CC3)o2)cc1	0	21	3	1	-6	0
COC(=O)CC1=C(C(=O)OC)C(c2cccc(OCC(N)=O)c2)C(C#N)=C(N)O1 (stereo not given)	32*	30	16	33	1	-1
CC(=O)Nc1ccc(NC2=Nc3ccccc3N3C2=Nc2c(c(C)nn2-c2ccccc2)C3c2ccccc2)cc1 (stereo not given)	-6	71*	1	-4	13	-8
COc1cc(/C=C2/C(=O)c3cccc([N+](=O)[O-])c3C2=O)c(Br)cc1O	26	54*	4	32	9	.
Cc1ccc(OCCNC(=O)c2ccccc2N)cc1	-3	-19	0	-2	3	-1
CCCCN1C=CC(=C2C(=O)c3ccccc3C2=O)C=C1	1	-2	7	-2	-3	-38*
C=CCN(C(=O)c1csnn1)C(C(=O)NC1CCCCC1)c1ccc(F)cc1 (stereo not given)	8	.	1	14	-2	5
Cn1nc(NC(=O)C2CCC2C(=O)O)c2c(F)cccc21 (stereo not given)	2	-7	4	-1	-7	3
COC/C=C/C1=CC2=CC(=O)C(C)(OC(=O)c3ccco3)C(=O)C2=CO1 (stereo not given)	27	8	31*	60*	.	.
CC1CC(C)CN(C(=O)c2cccc(NC(=O)CC3SC(N4CCCCC4)=NC3=O)c2)C1 (stereo not given)	.	.	0	.	-10	.
SMILES	BCLXL inh	EBV gp42 inh	GLD-1 RNA inh	MCL1 BIM primary	E coli Lon inh	MEX-5 binding
CCN(CC)c1ccc2c(c1)oc(=O)c1c(Cl)cc(=O)oc12	-10	54*	-112	-29	-157	0
O=C(OC[C@H]1O[C@@H](OC(=O)c2cc(O)c(O)c(OC(=O)c3cc(O)c(O)c(O)c3)c2)[C@H](OC(=O)c2cc(O)c(O)c(OC(=O)c3cc(O)c(O)c(O)c3)c2)[C@@H](OC(=O)c2cc(O)c(O)c(OC(=O)c3cc(O)c(O)c(O)c3)c2)[C@@H]1OC(=O)c1cc(O)c(O)c(OC(=O)c2cc(O)c(O)c(O)c2)c1)c1cc(O)c(O)c(OC(=O)c2cc(O)c(O)c(O)c2)c1	55*	.	90*	76*	.	.
COc1ccc(-c2[nH]ncc2CNC(C)c2cn(C)nc2C)c(F)c1 (stereo not given)	68*	-15	8	13	-1	3
Cc1ccc(/C=N/N2CCN(c3ccccn3)CC2)o1	4	-3	9	2	1	1
Cc1cc(C(=O)OCC(=O)Nc2c(Cl)cccc2C(F)(F)F)c(C)o1	46*	.	1	-11	-7	0
CCCN1C(=O)c2ccccc2NC1c1ccc(Cl)c(Cl)c1 (stereo not given)	0	.	15	1	-7	0
FC(F)(F)c1cc(C(F)(F)F)c2ccc(N3CCOCC3)nc2n1	5	.	-4	4	-1	-3
O=C1COc2ccccc2N1Cc1c(F)cccc1Cl	47*	.	-2	8	-3	2
CN1C(=O)/C(=C\c2ccc(N(C)C)cc2)OC1=S	.	.	.	.	-486	-89*
CSc1nc(O)c(N=Nc2ccc(F)cc2F)c(=O)[nH]1	37*	.	-12	42*	-14	4
c1ccc(Oc2ccccn2)cc1	.	.	.	.	8	.
CCc1c(C)nc(SCC(=O)c2cccs2)c(C#N)c1C	-1	-20	-24	-7	-44	-34*
COc1ccc(-c2cc(=O)c3ccc(O)cc3o2)cc1OC	.	.	.	.	-2	.
Cc1ccc(C2=N/C(=C\c3c(C)nn(-c4ccccc4)c3N3CCCC3)C(=O)O2)cc1	-4	93*	-2	1	6	-9
COC(=O)C1=C(C)NC(=O)CC1c1ccccc1 (stereo not given)	6	6	-2	8	-1	0
COc1cc(OC)cc(C(=O)Nc2cccc(NC(=O)c3ccccc3)c2)c1	5	.	-9	4	1	3
CC(=O)C1=C(c2cccc([N+](=O)[O-])c2)N(C(C)=O)n2c(C)nnc2S1	5	4	8	10	6	-47*
Cc1ccc(C(C)C)c(OCC(=O)NN=C2CCCCCCC2)c1	-1	3	5	4	4	2
CC(=O)Nc1ccc(S(=O)(=O)N2CCSc3ccccc32)cc1	.	.	8	.	-10	.
CC(=O)[C@@H]1[C@@H]2C(=O)N(c3ccc(F)c(Cl)c3)C(=O)[C@@H]2C2c3ccccc3C=CN21 (stereo not given in full)	36*	42	26	32	.	-5
COc1ccc(C(=O)n2cnnc2N)cc1	0	0	-2	-7	-3	-1
COc1ccccc1NC(=O)CC(c1ccc(OC(C)C)cc1)c1ccccc1OC (stereo not given)	2	70*	-3	4	-17	0
O=C1N=C(N2CCN(c3cccc4ccccc34)CC2)S/C1=C/c1cccs1	-1	-20	5	2	2	2

Screening data from PubChem.
